# Experimental data: the supplement of paper PMC8975748
# Structures can show the parent of a compound that is named as a salt. ± gives the standard deviation of the averaged measurements.
# Key:
# [1] = test system: Saccharomyces cerevisiae BY4741 SeMeCo community; test: mean cell size (pixel area) (pixels); higher = larger cells; conditions: 10 µM; 24 h; SM minimal medium
# In short: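 Plates of 384 wells were acoustically predosed with drug at a final 10 µM in SM medium, and 70 µl of a Saccharomyces cerevisiae BY4741 preculture diluted from OD600 = 1.0 to OD600 = 0.3 was added for 24 h. The yeast formed a four-plasmid fluorescent community in which each plasmid complements one auxotrophy and carries a fluorescent marker. Fixed cells were imaged by automated confocal microscopy and analysed in Harmony for mean cell pixel area per well. Values are means of 3 replicates. Same SeMeCo high-content imaging drug screen: Selleck FDA-approved drugs at 10 µM, 24 h in SM medium, 384-well plates, 3 replicates.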
# [2] = test system: Saccharomyces cerevisiae BY4741 SeMeCo community; test: z-score of prototroph abundance vs DMSO median; higher = larger share of this subpopulation than in DMSO controls; conditions: 10 µM; 24 h; SM minimal medium; subpopulation (auxotrophy): Prototroph
# In short: (§1)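 Cells of a Saccharomyces cerevisiae BY4741 community, carrying four plasmids that each restored one auxotrophy and encoded a distinct fluorescent protein, were pre-grown overnight to OD600 1.0 and diluted to 0.3. A 70 µl volume was added to 384-well plates acoustically predosed with library drugs (10 µM final) and grown 24 h in minimal SM medium. After paraformaldehyde fixation, automated confocal microscopy was used, with single-auxotroph fluorescent strains for thresholds and autofluorescence correction. The abundance of each subpopulation was scored as a z-score against the vehicle-well median.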
# [3] = test system: Saccharomyces cerevisiae BY4741 SeMeCo community; test: z-score of subpopulation abundance vs DMSO median, subpopulation auxotrophic for M; higher = larger share of this subpopulation than in DMSO controls; conditions: 10 µM; 24 h; SM minimal medium; subpopulation (auxotrophy): M
# In short: as §1
# [4] = test system: Saccharomyces cerevisiae BY4741 SeMeCo community; test: z-score of subpopulation abundance vs DMSO median, subpopulation auxotrophic for H; higher = larger share of this subpopulation than in DMSO controls; conditions: 10 µM; 24 h; SM minimal medium; subpopulation (auxotrophy): H
# In short: as §1
# [5] = test system: Saccharomyces cerevisiae BY4741 SeMeCo community; test: z-score of subpopulation abundance vs DMSO median, subpopulation auxotrophic for LU; higher = larger share of this subpopulation than in DMSO controls; conditions: 10 µM; 24 h; SM minimal medium; subpopulation (auxotrophy): LU
# In short: as §1
# [6] = test system: Saccharomyces cerevisiae BY4741 SeMeCo community; test: z-score of subpopulation abundance vs DMSO median, subpopulation auxotrophic for LM; higher = larger share of this subpopulation than in DMSO controls; conditions: 10 µM; 24 h; SM minimal medium; subpopulation (auxotrophy): LM
# In short: as §1
# [7] = test system: Saccharomyces cerevisiae BY4741 SeMeCo community; test: z-score of subpopulation abundance vs DMSO median, subpopulation auxotrophic for HM; higher = larger share of this subpopulation than in DMSO controls; conditions: 10 µM; 24 h; SM minimal medium; subpopulation (auxotrophy): HM
# In short: as §1
# [8] = test system: Saccharomyces cerevisiae BY4741 SeMeCo community; test: z-score of subpopulation abundance vs DMSO median, subpopulation auxotrophic for HU; higher = larger share of this subpopulation than in DMSO controls; conditions: 10 µM; 24 h; SM minimal medium; subpopulation (auxotrophy): HU
# In short: as §1
# [9] = test system: Saccharomyces cerevisiae BY4741 SeMeCo community; test: z-score of subpopulation abundance vs DMSO median, subpopulation auxotrophic for UM; higher = larger share of this subpopulation than in DMSO controls; conditions: 10 µM; 24 h; SM minimal medium; subpopulation (auxotrophy): UM
# In short: as §1
# [10] = test system: Saccharomyces cerevisiae BY4741 SeMeCo community; test: z-score of subpopulation abundance vs DMSO median, subpopulation auxotrophic for HL; higher = larger share of this subpopulation than in DMSO controls; conditions: 10 µM; 24 h; SM minimal medium; subpopulation (auxotrophy): HL
# In short: as §1
# [11] = test system: Saccharomyces cerevisiae BY4741 SeMeCo community; test: z-score of subpopulation abundance vs DMSO median, subpopulation auxotrophic for HLU; higher = larger share of this subpopulation than in DMSO controls; conditions: 10 µM; 24 h; SM minimal medium; subpopulation (auxotrophy): HLU
# In short: as §1
# [12] = test system: Saccharomyces cerevisiae BY4741 SeMeCo community; test: z-score of subpopulation abundance vs DMSO median, subpopulation auxotrophic for HUM; higher = larger share of this subpopulation than in DMSO controls; conditions: 10 µM; 24 h; SM minimal medium; subpopulation (auxotrophy): HUM
# In short: as §1
# [13] = test system: Saccharomyces cerevisiae BY4741 SeMeCo community; test: z-score of subpopulation abundance vs DMSO median, subpopulation auxotrophic for HLUM; higher = larger share of this subpopulation than in DMSO controls; conditions: 10 µM; 24 h; SM minimal medium; subpopulation (auxotrophy): HLUM
# In short: as §1
# [14] = test system: Saccharomyces cerevisiae BY4741 SeMeCo community; test: z-score of subpopulation abundance vs DMSO median, subpopulation auxotrophic for L; higher = larger share of this subpopulation than in DMSO controls; conditions: 10 µM; 24 h; SM minimal medium; subpopulation (auxotrophy): L
# In short: as §1
# [15] = test system: Saccharomyces cerevisiae BY4741 SeMeCo community; test: z-score of subpopulation abundance vs DMSO median, subpopulation auxotrophic for U; higher = larger share of this subpopulation than in DMSO controls; conditions: 10 µM; 24 h; SM minimal medium; subpopulation (auxotrophy): U
# In short: as §1
# [16] = test system: Saccharomyces cerevisiae BY4741 SeMeCo community; test: z-score of subpopulation abundance vs DMSO median, subpopulation auxotrophic for HLM; higher = larger share of this subpopulation than in DMSO controls; conditions: 10 µM; 24 h; SM minimal medium; subpopulation (auxotrophy): HLM
# In short: as §1
# [17] = test system: Saccharomyces cerevisiae BY4741 SeMeCo community; test: z-score of subpopulation abundance vs DMSO median, subpopulation auxotrophic for LUM; higher = larger share of this subpopulation than in DMSO controls; conditions: 10 µM; 24 h; SM minimal medium; subpopulation (auxotrophy): LUM
# In short: as §1
SMILES,mean cell size [1],z-score of prototroph abundance [2],z-score of subpopulation abundance [3],z-score of subpopulation abundance [4],z-score of subpopulation abundance [5],z-score of subpopulation abundance [6],z-score of subpopulation abundance [7],z-score of subpopulation abundance [8],z-score of subpopulation abundance [9],z-score of subpopulation abundance [10],z-score of subpopulation abundance [11],z-score of subpopulation abundance [12],z-score of subpopulation abundance [13],z-score of subpopulation abundance [14],z-score of subpopulation abundance [15],z-score of subpopulation abundance [16],z-score of subpopulation abundance [17]
Nc1ccc(S(=O)(=O)Nc2ccnn2-c2ccccc2)cc1 [Sulfaphenazole],12.54 ± 0.079,0.15,0.25,-0.07,-0.02,-0.2,-0.42,-0.47,0,-0.02,-0.27,-0.72,0.07,–,–,–,–
CCC(=O)c1c(O)cc(O)cc1O [Flopropione],12.5 ± 0.18,0.7,0.69,0.18,–,0.21,0.19,1.06,0.25,-0.4,-0.08,-0.23,-0.26,-0.09,-0.13,0.03,-0.46
CC[C@H](C)[C@H](N)C1=N[C@H](C(=O)N[C@@H](CC(C)C)C(=O)N[C@H](CCC(=O)O)C(=O)N[C@H](C(=O)N[C@H]2CCCCNC(=O)[C@H](CC(N)=O)NC(=O)[C@@H](CC(=O)O)NC(=O)[C@H](Cc3cnc[nH]3)NC(=O)[C@@H](Cc3ccccc3)NC(=O)[C@H]([C@@H](C)CC)NC(=O)[C@@H](CCCN)NC2=O)[C@@H](C)CC)CS1 [Bacitracin],12 ± 0.24,-2.14,-0.01,3.13,–,1.28,1.2,2.07,0.03,3.67,3.61,1.59,1.51,1.05,–,1.35,0.84
OC(CCN1CCCCC1)(c1ccccc1)C1CCCCC1 (stereo not drawn) [Trihexyphenidyl hydrochloride],12.5 ± 0.24,-0.03,0.49,-0.13,1.04,-0.29,–,-0.18,0.41,-0.03,-0.09,-0.31,–,–,0.45,–,0.73
CCOc1cc(N)c(Cl)cc1C(=O)NCC1CN(Cc2ccc(F)cc2)CCO1 (stereo not drawn) [Mosapride Citrate],12.5 ± 0.12,-0.84,0.17,–,0.9,-0.05,0.32,0.11,–,–,0.02,–,1.04,–,0.31,–,0.54
CC(C)c1nc(N(C)S(C)(=O)=O)nc(-c2ccc(F)cc2)c1/C=C/[C@@H](O)C[C@@H](O)CC(=O)O [Rosuvastatin Calcium],11.6 ± 0.2,-1.23,-1.93,0.06,–,-1.44,3.45,2.1,2.31,0.38,1.41,2.14,0.9,0.29,–,3.96,1.01
Oc1cccc(O)c1 [Resorcinol],12.4 ± 0.22,0.94,-0.66,-0.05,–,-0.4,-0.29,-0.64,-0.77,–,0,-0.96,-0.65,-0.23,0.1,-0.64,-0.89
O=C(O)Cc1ccccc1Nc1c(Cl)cccc1Cl [Diclofenac Sodium],12.7 ± 0.18,1.13,0.68,-0.51,–,-0.23,-0.3,-1.76,-1.45,-0.56,-1.75,-1.27,-0.38,-0.21,-0.91,-0.07,–
Cc1cc(C)nc(O)n1.O=C(Nc1ccc([N+](=O)[O-])cc1)Nc1ccc([N+](=O)[O-])cc1 [Nicarbazin],12.4 ± 0.18,0.74,-0.21,-0.25,–,-1.07,-0.62,-0.22,-0.4,-1.2,-0.28,-0.86,-0.56,-0.96,–,-0.49,-0.52
"OCc1ccc(Cl)cc1Cl [2,4-dichlorobenzyl alcohol]",12.32 ± 0.052,-0.15,-0.73,0,–,0.21,-0.64,-0.65,–,0.12,0.04,-0.47,0.69,0.8,0.58,0.03,–
O=c1[nH]c(=O)n([C@H]2C[C@H](O)[C@@H](CO)O2)cc1/C=C/Br [Brivudine],12.41 ± 0.042,0.4,0.48,-2.5,–,-1.47,-0.22,-0.94,0.16,-1.84,-0.95,-0.74,-1.13,-2.11,0.12,-1.12,-0.74
C[C@]12CC[C@@H]3c4ccc(O)cc4C[C@@H](CCCCCCCCC[S+]([O-])CCCC(F)(F)C(F)(F)F)[C@H]3[C@@H]1CC[C@@H]2O (stereo partly drawn) [Fulvestrant],12.4 ± 0.074,-1.17,0.89,0.56,–,1.39,0.9,0.88,0.53,0.87,1.48,1.23,1.35,1.23,-0.43,0.89,1.7
Cc1c(-c2ccc(O)cc2)n(Cc2ccc(OCCN3CCCCCC3)cc2)c2ccc(O)cc12 [Bazedoxifene HCl],12.54 ± 0.11,-0.43,0.94,1.47,0.03,0.49,1.47,–,-0.08,1.1,-0.15,-0.15,-0.25,–,-0.23,–,0.03
